Laboratory results published in PubChem BioAssay (NCI).
Values joined by “and” are separate entries in the source; they are usually repeats but may differ in a detail not shown here. Equal entries are not always repeated. The panel holds about 83,000 compounds, 20% with a hit somewhere; the sample as a whole holds those more often.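 Growth was measured after 48 h exposure to one concentration of compound in 96-well plates. Values under 10 count as active.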 Active and inactive are the calls of the source.

Columns and labels:
Experiment in all cases: NCI-60 one-dose screen, 48 h (100 = growth as untreated, 0 = no growth, -100 = all killed)
Conditions in all cases: 10 µM unless noted
HT29 colon = test system: HT29 colon
SNB-75 CNS = test system: SNB-75 CNS
SNB-19 CNS = test system: SNB-19 CNS
U251 CNS = test system: U251 CNS
SK-MEL-5 melanoma = test system: SK-MEL-5 melanoma
UACC-62 melanoma = test system: UACC-62 melanoma
LOX IMVI melanoma = test system: LOX IMVI melanoma
SK-MEL-28 melanoma = test system: SK-MEL-28 melanoma
PC-3 prostate = test system: PC-3 prostate

Measured: growth

CN1C(=O)/C(=C\C(=O)c2cc3ccccc3oc2=O)c2ccccc21
inactive: HT29 colon 93.4% | SNB-75 CNS 96.8% | SNB-19 CNS 78.9% | U251 CNS 42.6% | SK-MEL-5 melanoma 92.1% | UACC-62 melanoma 42.6% | LOX IMVI melanoma 58.9% | SK-MEL-28 melanoma 60.8%

COc1ccc(C(=O)/C=C/c2ccc3c(c2)OCCO3)cc1S(N)(=O)=O
inactive: HT29 colon 33.4% | SNB-75 CNS 82.5% | SNB-19 CNS 51.4% | U251 CNS 12.2% | PC-3 prostate 103% | SK-MEL-5 melanoma 99.8% | UACC-62 melanoma 87.9% | LOX IMVI melanoma 23.7% | SK-MEL-28 melanoma 101%

Cn1cc(-c2cc(N)n3nc(-c4c[nH]c5ccccc45)cc3n2)c2cc(Br)ccc21
active: HT29 colon -52% | SNB-75 CNS -47.7% | SNB-19 CNS -85.9% | U251 CNS -95.2% | PC-3 prostate -42.7% | SK-MEL-5 melanoma -94.5% | UACC-62 melanoma -69.4% | LOX IMVI melanoma -79.3% | SK-MEL-28 melanoma -59.1%

CN1CCN(c2ccc3c4c(cccc24)C(=O)N(c2cccc(-c4nn(-c5ccccc5)cc4-c4nc5ccccc5s4)c2)C3=O)CC1
inactive: HT29 colon 45.6% | SNB-75 CNS 81.9% | SNB-19 CNS 82.9% | U251 CNS 67.9% | PC-3 prostate 90.6% | SK-MEL-5 melanoma 90.3% | UACC-62 melanoma 119% | LOX IMVI melanoma 96.6% | SK-MEL-28 melanoma 51.6%

COc1cc(CNC(=O)C[C@H](C)CCC=C(C)C)ccc1OCc1cn(-c2ccccc2Cl)nn1
active: SK-MEL-5 melanoma 5.29%
inactive: HT29 colon 76.7% | SNB-75 CNS 60% | SNB-19 CNS 61.3% | U251 CNS 80.6% | PC-3 prostate 49.4% | UACC-62 melanoma 39.6% | LOX IMVI melanoma 56.4% | SK-MEL-28 melanoma 69.8%

COC(=O)CSC1=C(C)C(=O)C(OC)=C(OC)C1=O
inactive: HT29 colon 103% | SNB-75 CNS 66.6% | U251 CNS 98.1% | PC-3 prostate 76.9% | SK-MEL-5 melanoma 86.4% | UACC-62 melanoma 70.5% | LOX IMVI melanoma 83.3% | SK-MEL-28 melanoma 104%

CC1=NN(C2=NC(=O)C(CC(=O)Nc3ccccc3C(F)(F)F)S2)C(c2ccc(N(C)C)cc2)C1 (stereo not given)
inactive: HT29 colon 40.8% | SNB-75 CNS 54.9% | SNB-19 CNS 54.5% | U251 CNS 49.3% | PC-3 prostate 34.6% | SK-MEL-5 melanoma 43.4% | UACC-62 melanoma 41.4% | LOX IMVI melanoma 46.3% | SK-MEL-28 melanoma 42%

CCCCC[C@@H]1C/C=C(\C)[C@@H](O)C(C)(C)C(=O)[C@@H](C)/C=C(\C)[C@@H]2C[C@H](O)C[C@](O)(CC(=O)O1)O2
inactive: HT29 colon 50.4% | SNB-75 CNS 32.9% | SNB-19 CNS 37.2% | U251 CNS 61.2% | PC-3 prostate 21.4% | UACC-62 melanoma 55.8% | LOX IMVI melanoma 50.9% | SK-MEL-28 melanoma 76.3%
active: SK-MEL-5 melanoma -17.6%

O=C(N/N=C/c1ccc(B(O)O)s1)c1[nH]c2ccc(Br)cc2c1-c1ccccc1
active: HT29 colon -63.3% | SNB-75 CNS -72.7% | SNB-19 CNS -97.3% | U251 CNS -79.8% | PC-3 prostate -9.11% | SK-MEL-5 melanoma -95.3% | UACC-62 melanoma -99.5% | LOX IMVI melanoma -99.3% | SK-MEL-28 melanoma -93.3%

Cc1nn(-c2ccccc2)c2nc(C)n(CC(=O)N/N=C/c3cccc([N+](=O)[O-])c3)c(=O)c12
inactive: HT29 colon 102% | SNB-75 CNS 79.5% | SNB-19 CNS 77% | U251 CNS 98.3% | PC-3 prostate 80.1% | SK-MEL-5 melanoma 97.6% | UACC-62 melanoma 81.3% | LOX IMVI melanoma 88.8% | SK-MEL-28 melanoma 106%

COc1cncc(-c2ccc3ncnc(N4CCc5ccc(Cl)cc54)c3c2)c1
active: SK-MEL-5 melanoma -16.7% | LOX IMVI melanoma 6.64%
inactive: HT29 colon 31.4% | SNB-75 CNS 24.3% | SNB-19 CNS 35.9% | U251 CNS 51% | UACC-62 melanoma 16.3% | SK-MEL-28 melanoma 48.6%

CC1(C)CC(=O)C2=C(C1)OC(N)=C(c1nc3ccccc3[nH]1)C2c1ccc(Cl)cc1 (stereo not given)
-40.8% (active) and 104% (inactive): SK-MEL-5 melanoma
-22.9% (active) and 94.3% (inactive): UACC-62 melanoma
inactive: HT29 colon 86.8% and 115% | SNB-75 CNS 65.4% and 124% | SNB-19 CNS 50% and 99.9% | U251 CNS 45.1% and 112% | PC-3 prostate 35.6% and 107% | LOX IMVI melanoma 42.9% and 107% | SK-MEL-28 melanoma 30.1% and 109%

Nc1nn2c(-c3cc4cc(Br)ccc4oc3=O)ccnc2c1N=Nc1ccccc1
active: SNB-75 CNS -59.8% | U251 CNS -11.2% | SK-MEL-5 melanoma -20.8%
inactive: HT29 colon 22.4% | PC-3 prostate 14.4% | UACC-62 melanoma 31.6% | LOX IMVI melanoma 18% | SK-MEL-28 melanoma 52.5%

Cc1nc(Nc2ccccn2)sc1C1=NNC(c2ccccc2F)C1 (stereo not given)
inactive: HT29 colon 30.4% | SNB-75 CNS 62.3% | SNB-19 CNS 56.1% | U251 CNS 51% | PC-3 prostate 58.5% | SK-MEL-5 melanoma 48.7% | UACC-62 melanoma 29.4% | LOX IMVI melanoma 31.5% | SK-MEL-28 melanoma 65.9%

Cc1ccc(NC(=O)N/N=C/c2c[nH]c3ccccc23)c(C)c1
active: HT29 colon -35.4% | U251 CNS 9.2% | SK-MEL-5 melanoma 5.42% | UACC-62 melanoma 8.67% | LOX IMVI melanoma -19%
inactive: SNB-75 CNS 14.5% | SNB-19 CNS 34.7% | PC-3 prostate 27.8% | SK-MEL-28 melanoma 47.8%

COc1ccc(/C=C/C(=O)c2ccc(S(=O)(=O)NCCNc3nc(N(C)C)nc(N4CCOCC4)n3)cc2)cc1
inactive: HT29 colon 81.1% | SNB-19 CNS 81.2% | U251 CNS 77.4% | PC-3 prostate 77.4% | SK-MEL-5 melanoma 94.6% | UACC-62 melanoma 76.9% | LOX IMVI melanoma 79.7% | SK-MEL-28 melanoma 95.1%

COc1c(B(O)O)cc(F)cc1-c1nc2ccc3[nH]ncc3c2c2c1COCC2
inactive: HT29 colon 74.2% | SNB-19 CNS 32.7% | U251 CNS 45.4% | SK-MEL-5 melanoma 64.6% | UACC-62 melanoma 68.2% | LOX IMVI melanoma 24.2% | SK-MEL-28 melanoma 61.9%
active: SNB-75 CNS 0.778%

O=C1CCC(N2C(=O)c3cccc(NCCCCCC(=O)N4CCN(c5ccc6nc7c(nc6c5C(F)(F)F)C(=O)c5ncccc5C7=O)CC4)c3C2=O)C(=O)N1 (stereo not given)
active: HT29 colon -18.7% | SNB-75 CNS -75.8% | SNB-19 CNS -72.3% | U251 CNS -90.4% | PC-3 prostate -19.8% | SK-MEL-5 melanoma -95.3% | UACC-62 melanoma -72.7% | LOX IMVI melanoma -85.1% | SK-MEL-28 melanoma -84.8%

O=C(CSc1nc2sc3c(c2c(=O)n1-c1ccc(Cl)cc1)CCCC3)N/N=C/C=C/c1ccccc1
active: HT29 colon -19.3% | SNB-75 CNS -23.2% | U251 CNS -76.4% | PC-3 prostate -17.4% | SK-MEL-5 melanoma -95.2% | UACC-62 melanoma -79.9% | SK-MEL-28 melanoma -80.1%
inactive: SNB-19 CNS 27% | LOX IMVI melanoma 31.7%
